# An excerpt weighted towards active compounds, which were near 3.4% of everything screened.
# GPR151 ag = activators of human GPR151, primary screen, cell-based, PathHunter beta-arrestin, luminescence | PathHunter beta-arrestin GPR151 cells | activation, % at 11.2 µM | 650,000 tested, 1% active; in the data active means activation above about 4.9%;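 further: 0% = median of compound wells and 100% = cells with positive control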
# Target sequence (Q8TDV0 whole entry, looked up): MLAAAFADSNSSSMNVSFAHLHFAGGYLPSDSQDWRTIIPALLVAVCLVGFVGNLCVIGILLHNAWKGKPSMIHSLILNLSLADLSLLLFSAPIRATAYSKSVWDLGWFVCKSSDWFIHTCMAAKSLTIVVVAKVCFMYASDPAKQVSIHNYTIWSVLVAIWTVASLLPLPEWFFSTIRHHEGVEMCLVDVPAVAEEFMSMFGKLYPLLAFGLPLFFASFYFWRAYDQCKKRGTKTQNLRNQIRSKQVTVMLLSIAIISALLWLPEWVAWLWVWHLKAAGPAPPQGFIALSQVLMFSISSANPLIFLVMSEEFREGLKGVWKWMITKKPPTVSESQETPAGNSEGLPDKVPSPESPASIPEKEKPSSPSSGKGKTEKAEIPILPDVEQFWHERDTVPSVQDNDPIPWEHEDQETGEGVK
# FBW7 act = FBW7 E3 ligase activators, primary screen, biochemical, AlphaScreen, human; AlphaScreen FBW7–phospho-cyclin E peptide binding, activator screen; 650,000 tested, 0.13% active; normalized activity (activation), % at 26.1 µM; in the data active means normalized activity above about 1.9%;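 further: purified mutant Fbw7 with reduced substrate affinity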
# TEAD-YAP inh = TEAD-YAP interaction inhibition, primary screen, TEAD-YAP interaction inhibitor project, luminescence, HEK-TIYL cells. TEAD-Gal4/YAP UAS-luciferase luminescence. inhibition, % at 9.12 µM. 640,000 tested, 1.4% active. AID 1259422, 2018; in the data active means inhibition above about 32%;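 further: 0% = median of test compound wells and 100% = reference inhibitor wells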
# MITF inh = MITF inhibitors, primary screen, biochemical, AlphaScreen, human; 650,000 tested, 0.91% active; inhibition, % at 2.6 µM; Microphthalmia-associated transcription factor (Homo sapiens), O75030; AID 1259374, 2018; AlphaScreen MITF homodimerization, bead proximity signal; in the data active means inhibition above about 50%;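 further: 0% = vehicle wells with protein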
# Numbers without * were called inactive.
SMILES,GPR151 ag,FBW7 act,TEAD-YAP inh,MITF inh
CCOc1cc(C2C(C#N)=C(N)OC3=C2C(=O)CCC3)ccc1OCc1ccccc1F (centres undefined),-1,0,-4,-2
O=c1[nH]c(N/N=C/c2ccc(O)cc2)nnc1Cc1ccccc1,0,0,0,18
Cc1cnc(NC(=O)CN2CCN(c3ccccn3)CC2)s1,-1,0,65*,11
CC(C)CC1c2[nH]c3ccccc3c2CCN1C(=O)c1csnn1 (centres undefined),1,0,40*,4
O=C(Cc1ccc(-n2c(=O)[nH]c3ccsc3c2=O)cc1)N1CCN(c2ccccn2)CC1,-1,0,-3,2
CCCCN(C)CCCN1C(=O)C2C(C(=O)Nc3cccc(SC)c3)C3C=CC2(O3)C1C(=O)NC1CCCCC1 (centres undefined),1,0,10,-5
N/C(=N\N=C/c1ccc(O)cc1O)c1ccccn1,-5,-1,84*,20
COc1ccc(-c2cn(-c3ccccc3)c3[n+]2CCS3)cc1,0,0,32*,9
O=C(c1cccc(S(=O)(=O)NCc2ccccc2)c1)N1CCCc2ccccc21,0,0,2,3
Cc1cc(C(C)(C)C)ccc1OCCOCCN1CCN(C)CC1,0,0,-5,49
CC(NC1CCCCCC1)C(=O)Nc1ccc(S(N)(=O)=O)cc1 (centres undefined),1,0,0,-1
O=C(Cn1nnc(-c2ccccc2Cl)n1)Nc1ccc2c(c1)CCC2,-1,0,14,-3
O=C(OCc1ccccc1)N1CCN2C(=O)[C@@H]3CCCN3C(=O)[C@H]2C1,1,0,-5,2
C=CCn1c(SCc2c(C)noc2C)nc2scc(C3CC3)c2c1=O,1,0,50*,-1
Cc1cc(C(=O)NNC(=S)NCC2CCCO2)no1 (centres undefined),0,0,0,5
CCCNc1nccn2c(-c3cccc(NC(C)=O)c3)cnc12,-1,-1,69*,-14
Cn1c(/C(C#N)=N/OC(=O)C23CC4CCC2(C)C4(C)CO3)nc2ccccc21 (centres undefined),0,0,-2,9
COc1cc2[nH]c(=S)nc(NCCNC(C)=O)c2cc1OC,-1,0,-2,7
O=C1CCCN1CCCNc1nc(-c2ccccc2)nc2c1ncn2-c1ccsc1,1,0,30,10
O=C(Nc1ccc(SCCCC(=O)N2CCN(Cc3ccccc3)CC2)nn1)C1CC1,-1,0,7,11
Cc1cc(/C=C2\Sc3ccccc3N2C)cc(C)[n+]1N(C)C,0,0,78*,3
CSCCOC(=O)c1[nH]c2c(c1C)C(=O)CC(c1ccccc1)C2 (centres undefined),2,0,45*,-2
COc1cccc(CN2CCN(C(=O)c3cccc(F)c3)CC2)c1,1,0,10,44
CC(C)(C)c1ccc(-c2noc(CCC(=O)NC3CCCC3)n2)cc1,1,0,64*,8
O=C(O)c1c(Cl)nc(Cl)c([N+](=O)[O-])c1Cl,0,0,15,6
SMILES,GPR151 ag,FBW7 act,TEAD-YAP inh,MITF inh
CCCCN(CC)S(=O)(=O)c1ccc(F)c(C(=O)Nc2ccc(C)c(C)c2)c1,2,0,-11,-6
CC(C)(C)C1CCc2c(sc3nc(CCC(=O)N4CCN(c5ccccn5)CC4)[nH]c(=O)c23)C1 (centres undefined),2,0,78*,-3
CC(O)C12c3ccccc3C(c3ccccc31)C1C(=O)N(c3ccccc3F)C(=O)C12 (centres undefined),-1,2.2*,9,4
CCOC(=O)c1c(NC(=O)C2C3C=CC(C3)C2C(=O)O)sc2c1CC(C)CC2 (centres undefined),0,0,37*,-4
COc1ccc(C(=O)N2CCN3C(=O)[C@H](Cc4ccc(Cl)cc4)NC(=O)[C@H]3C2)cc1,-1,0,-2,-14
CCOC(=O)/C(C#N)=C\c1ccc(OCC)cc1,2,0,-3,-11
O=C(CCl)Nc1ccc2c(c1)OC(F)(F)O2,1,0,37*,15
COc1ccc(C(=O)Nn2c(SCC(=O)NCc3ccccc3)nc3ccccc3c2=O)cc1,0,0,74*,-4
CC(=O)N(C)C1=C(N2CCCC2)C(=O)c2ccccc2C1=O,-4,0,94*,-9
CC(C)=CCC/C(C)=C/CC(C)(C)CNCCN1CCNCC1,-2,1,58*,-4
CC1CCN(S(=O)(=O)c2ccc(F)c(C(=O)Nc3ccc(F)cc3)c2)CC1,0,0,-11,-9
Nc1nc(C2CC2)c(Sc2sc(N)nc2C2CC2)s1,1,0,35*,7
O=C1CCC([N+](=O)[O-])C(c2ccc(Cl)c(Cl)c2)N1 (centres undefined),-1,0,-6,-7
N#Cc1cnc(SCc2cc(=O)n3ccccc3n2)nc1N,0,16*,-9,3
CCNC(=O)N1CCCC(c2nnc(-c3ccccc3F)s2)C1 (centres undefined),-5,0,38*,-5
OC(COc1ccccc1)CN1C2=NCCCN2c2ccccc21 (centres undefined),1,2.1*,-4,11
CCOc1ccc(/C=C/c2nc3ccccc3c(=O)o2)cc1,-8,0,83*,-3
COc1ccccc1NC(=O)Cn1cnc2sc(C(=O)Nc3cc(F)ccc3C)c(C)c2c1=O,-1,1,-5,17
O=C(CC12CC3CC(CC(Br)(C3)C1)C2)OCC(=O)c1ccccc1,3,0,67*,2
CC(C)c1nc(SCc2ccccc2F)c2c(=O)n(C)c(=O)n(C)c2n1,0,0,8,8
COc1ccc(C2CC(=O)C3=C(C2)NC(C)=C(C(=O)OCc2ccccc2)C3c2ccc(OC)c(Br)c2)cc1 (centres undefined),-1,1,48*,-12
CC(C)N(CCNc1nc(Nc2ccc(-n3ccnc3)cc2)nc2c1ncn2-c1ccccc1)C(C)C,2,0,34*,8
COc1ccc(CNC(=O)c2ccc(N3CC4CC(C3)c3cccc(=O)n3C4)c(NC(=O)c3ccc(C(C)(C)C)cc3)c2)cc1 (centres undefined),0,0,11,-8
CCOC(=O)Cn1c(=O)oc2cc(S(=O)(=O)Nc3ccc(OC)cc3OC)ccc21,0,0,4,-8
COc1ccccc1C(NC(=O)C(C)C)c1ccc2cccnc2c1O (centres undefined),-1,-2,73*,23
CC(=O)c1cccc(NS(=O)(=O)c2ccc(NC(=O)c3ccccc3Cl)cc2)c1,0,0,39*,4

# Compound activity: PubChem, The Scripps Research Institute Molecular Screening Center
